Results reported in PubChem BioAssay.
Values without a mark were called inactive. For some of these results: Measured potencies and affinities stand elsewhere. Active and inactive are the calls of the source. Unless noted, no rule for the calls is given here.

Experiments:
[1] = antimalarial activity against Dd2 strain (AID 2302;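 active = growth inhibition above 50% at the single 2 µM test dose, taken to imply half-maximal potency below 2 µM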;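 also: 0% = DMSO untreated growth and 100% = chloroquine plus artemisinin killed control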); conditions: P. falciparum Dd2 in RBCs, LDH growth readout, 72 h; at 2 µM; stronger effect = higher value
[2] = HepG2 cytotoxicity, primary screen, cytotoxicity control for P. falciparum antimalarial project, cell-based, ATP luminescence (AID 2303;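 active = inhibition above 50%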;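 also: 0% = DMSO wells and 100% = digitonin-killed cells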); conditions: HepG2 viability, 24-48 h, at 10 µM, stronger effect = higher value
[3] = target: L-lactate dehydrogenase (Plasmodium falciparum (isolate CDC / Honduras)) (UniProt Q27743); test: PfLDH activity inhibition – cell lysate, 3D7 strain, counter-screen for P. falciparum growth inhibition project (AID 2304);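 also: 0% = vehicle and 100% = reference inhibitor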; conditions: P. falciparum 3D7 crude extract, LDH APAD/NBT absorbance; at 2 µM; stronger effect = higher value
Sequence of L-lactate dehydrogenase (Plasmodium falciparum (isolate CDC / Honduras)) (Q27743 whole entry, looked up): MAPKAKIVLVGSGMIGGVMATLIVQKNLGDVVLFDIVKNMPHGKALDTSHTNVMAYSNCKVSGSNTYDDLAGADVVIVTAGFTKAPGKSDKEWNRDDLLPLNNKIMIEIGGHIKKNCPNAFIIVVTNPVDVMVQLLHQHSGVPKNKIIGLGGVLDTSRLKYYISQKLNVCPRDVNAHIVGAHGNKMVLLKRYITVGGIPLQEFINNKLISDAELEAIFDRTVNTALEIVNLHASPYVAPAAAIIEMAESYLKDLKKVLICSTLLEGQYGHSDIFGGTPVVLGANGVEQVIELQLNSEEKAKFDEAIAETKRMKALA

[4] = inhibition of 3D7 malaria parasite growth – strain 3D7 (AID 2306);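 also: 0% = DMSO wells and 100% = chloroquine plus artemisinin control wells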; conditions: P. falciparum 3D7 erythrocytic growth, LDH absorbance, 72 h; at 2 µM; stronger effect = higher value
[5] = target: Calcium-dependent protein kinase 1 (Plasmodium falciparum (isolate 3D7)) (UniProt P62344); test: PfCDPK1 kinase inhibitors, biochemical, TCAMS library (AID 1159585; cut-off not given, nearly all actives have IC50 up to about 0.98 µM;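 also: inhibitors leave more ATP so luminescence rises with inhibition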); conditions: recombinant PfCDPK1, Kinase-Glo ATP depletion luminescence
Sequence of Calcium-dependent protein kinase 1 (Plasmodium falciparum (isolate 3D7)) (P62344 whole entry, looked up): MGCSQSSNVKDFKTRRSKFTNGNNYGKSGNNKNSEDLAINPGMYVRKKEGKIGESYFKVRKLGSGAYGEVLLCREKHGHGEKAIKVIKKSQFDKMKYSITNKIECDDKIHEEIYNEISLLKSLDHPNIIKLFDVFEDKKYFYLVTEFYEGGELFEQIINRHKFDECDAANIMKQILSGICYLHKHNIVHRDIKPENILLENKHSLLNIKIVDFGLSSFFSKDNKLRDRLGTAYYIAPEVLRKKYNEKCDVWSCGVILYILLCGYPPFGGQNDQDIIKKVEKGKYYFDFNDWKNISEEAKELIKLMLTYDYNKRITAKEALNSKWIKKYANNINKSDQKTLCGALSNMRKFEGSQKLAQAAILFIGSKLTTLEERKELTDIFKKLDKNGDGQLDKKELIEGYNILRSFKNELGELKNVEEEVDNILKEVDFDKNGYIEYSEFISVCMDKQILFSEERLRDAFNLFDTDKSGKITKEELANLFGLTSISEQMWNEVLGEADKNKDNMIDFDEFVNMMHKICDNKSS

[6] = target: Plasmodium falciparum protein kinase 6 (PK6, PF3D7_1337100) (UniProt Q8IDW1); test: PfPK6 kinase inhibitors, biochemical, TCAMS library (AID 1159586); conditions: recombinant PfPK6, Kinase-Glo ATP depletion luminescence
Sequence of Plasmodium falciparum protein kinase 6 (PK6, PF3D7_1337100) (Q8IDW1 1-305): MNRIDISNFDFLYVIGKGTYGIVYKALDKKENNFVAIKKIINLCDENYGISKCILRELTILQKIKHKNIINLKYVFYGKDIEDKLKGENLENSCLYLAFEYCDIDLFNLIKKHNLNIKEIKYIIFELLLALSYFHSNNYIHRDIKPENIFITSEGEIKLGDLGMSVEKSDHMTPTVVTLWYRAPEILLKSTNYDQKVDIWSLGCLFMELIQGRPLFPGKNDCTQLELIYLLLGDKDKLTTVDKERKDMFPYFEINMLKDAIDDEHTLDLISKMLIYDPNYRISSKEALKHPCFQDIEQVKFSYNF

[7] = target: Protein kinase 7 (PK7), Plasmodium falciparum 3D7 (PF3D7_0213400) (UniProt Q7YTF7); test: inhibition of Plasmodium PK7 catalytic activity – biochemical, TCAMS antimalarial set, Kinase-Glo luminescence (AID 1159587); conditions: recombinant PfPK7, Kinase-Glo ATP depletion luminescence
Sequence of Protein kinase 7 (PK7), Plasmodium falciparum 3D7 (PF3D7_0213400) (Q7YTF7 1-343): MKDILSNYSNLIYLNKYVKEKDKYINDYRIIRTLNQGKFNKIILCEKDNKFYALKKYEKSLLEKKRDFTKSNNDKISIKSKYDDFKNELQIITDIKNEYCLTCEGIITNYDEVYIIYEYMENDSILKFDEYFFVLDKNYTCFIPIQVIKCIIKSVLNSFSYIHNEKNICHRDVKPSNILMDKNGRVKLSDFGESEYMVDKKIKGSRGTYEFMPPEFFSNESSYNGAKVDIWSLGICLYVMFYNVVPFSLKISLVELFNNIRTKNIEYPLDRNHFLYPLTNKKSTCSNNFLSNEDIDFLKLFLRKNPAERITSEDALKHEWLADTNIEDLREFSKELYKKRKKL

[8] = target: Calcium-dependent protein kinase 4 (Plasmodium falciparum (isolate 3D7)) (UniProt Q8IBS5); test: PfCDPK4 kinase inhibitors, biochemical, TCAMS library (AID 1159588; cut-off not given, nearly all actives have IC50 up to about 0.91 µM); conditions: recombinant PfCDPK4, Kinase-Glo ATP depletion luminescence
Sequence of Calcium-dependent protein kinase 4 (Plasmodium falciparum (isolate 3D7)) (Q8IBS5 whole entry, looked up): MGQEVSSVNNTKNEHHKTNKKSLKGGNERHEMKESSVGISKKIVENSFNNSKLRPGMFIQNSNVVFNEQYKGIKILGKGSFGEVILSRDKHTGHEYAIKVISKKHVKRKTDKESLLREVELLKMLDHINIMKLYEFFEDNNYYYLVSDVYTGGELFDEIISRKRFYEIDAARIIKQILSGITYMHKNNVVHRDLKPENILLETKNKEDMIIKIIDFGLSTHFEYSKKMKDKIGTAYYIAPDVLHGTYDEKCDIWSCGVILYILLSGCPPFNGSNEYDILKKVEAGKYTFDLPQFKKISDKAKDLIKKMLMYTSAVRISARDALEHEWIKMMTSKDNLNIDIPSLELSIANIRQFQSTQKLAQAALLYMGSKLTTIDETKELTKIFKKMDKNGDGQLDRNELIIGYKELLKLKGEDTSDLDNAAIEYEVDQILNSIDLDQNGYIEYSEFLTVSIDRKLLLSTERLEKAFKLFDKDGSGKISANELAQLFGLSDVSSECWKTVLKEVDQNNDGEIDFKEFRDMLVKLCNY

SMILES | growth inhibition [1] | inhibition [2] | inhibition [3] | growth inhibition [4] | outcome [5] | outcome [6] | outcome [7] | outcome [8]
CN(C)C(=NCCCCCCN=C(NC(N)=NCc1ccc(Cl)c(Cl)c1)N(C)C)NC(N)=NCc1ccc(Cl)c(Cl)c1 | 99% (active) | 20% | -9% | 93% (active) | inactive | inactive | inactive | inactive
Cc1ccc(Nc2nc(NN=Cc3ccccc3[N+](=O)[O-])nc(Nc3ccc([N+](=O)[O-])cc3)n2)cc1C | 81% (active) | 4% | 5% | 101% (active) | inactive | inactive | inactive | inactive
Ic1cc(CNC2CCCCC2)ccc1OCc1cccc(COc2ccc(CNC3CCCCC3)cc2I)c1 | 34% | -1% | -4% | 93% (active) | inactive | inactive | inactive | inactive
O=C(Nc1ccc2c(c1)CCN(C1CCC1)CC2)c1ccc(-c2cn3ccccc3n2)cc1 | 42% | 13% | 2% | 102% (active) | inactive | inactive | inactive | inactive
CCN1CCN(Cc2ccc3nc(-c4cc(C)n(Cc5cc(Cl)ccc5OCc5ccccc5)n4)[nH]c3c2)CC1 | 97% (active) | 11% | 2% | 102% (active) | inactive | inactive | inactive | inactive
CCCN(CCC)CCCCC(C)Nc1c2ccc(Cl)cc2nc2ccc(OC)cc12 (stereo not given) | 100% (active) | 42% | -2% | 102% (active) | inactive | inactive | inactive | inactive
COc1ccc(OCCCON2C(N)=NC(N)=NC2(C)C)cc1 | 94% (active) | 55% (active) | -3% | 97% (active) | inactive | inactive | inactive | inactive
FC(F)(F)c1ccc2nccc(NN=Cc3cccnc3)c2c1 | 40% | -9% | -8% | 101% (active) | inactive | inactive | inactive | inactive
COc1cc(Nc2ccnc3ccc(C(C)(C)C)cc23)cc(OC)c1OC | 80% (active) | 12% | 1% | 100% (active) | inactive | inactive | inactive | inactive
O=C(NCCCCN1CCC(c2ccc3c(c2O)CCCC3)CC1)c1ccc(-c2ccc(Cl)cc2)cc1 | 72% (active) | 97% (active) | 1% | 98% (active) | inactive | inactive | inactive | inactive
Cc1cc(NC(=O)Nc2ccc3sccc3c2)c2ccccc2n1 | 57% (active) | 41% | 0% | 99% (active) | inactive | inactive | inactive | inactive
CCCCCCCCOc1c(OCC)cc(Cc2cnc(N)nc2N)cc1OCC | -1% | 25% | 3% | 80% (active) | inactive | inactive | inactive | inactive
Cc1cc(NCCc2ccccc2)nc(/N=C(\N)Nc2ccc(Cl)cc2)n1 | 100% (active) | 7% | 4% | 102% (active) | inactive | inactive | inactive | inactive
Cc1cc(N(C)C)nc(Nc2ccc(NC(=O)C3CCCCC3)cc2)n1 | 68% (active) | 3% | -1% | 101% (active) | inactive | inactive | inactive | inactive
COc1ccc(CCn2c(=N)c(C(=O)NCc3cccnc3)cc3c(=O)n4ccccc4nc32)cc1 | 5% | 16% | -2% | 98% (active) | inactive | inactive | inactive | inactive
Cn1ccnc1CNC(=O)c1ccc(-c2cccc(-c3nc4ccc(C(F)(F)F)cc4[nH]3)c2)cc1 | 80% (active) | 20% | 3% | 101% (active) | inactive | inactive | inactive | inactive
Oc1cccc(/C=N/Nc2ccnc3cc(Cl)ccc23)c1 | 95% (active) | -9% | 0% | 104% (active) | inactive | inactive | inactive | inactive
Cc1cc(-c2cc3nc4c(c(=O)n3[nH]2)CCCC4)c(C)o1 | 82% (active) | 4% | -4% | 94% (active) | inactive | inactive | inactive | inactive
COc1ccc(CN2CCC(CNCC(c3ccccc3)c3ccccc3)CC2)cc1 | 95% (active) | 84% (active) | -4% | 102% (active) | inactive | inactive | inactive | inactive
O=C(/C=C/c1ccc(Cl)c(Cl)c1)NCCCCCN1CCC(NC(=O)Nc2ccccc2F)CC1 | 25% | 14% | -5% | 95% (active) | inactive | inactive | inactive | inactive
